Assay outcomes deposited in PubChem BioAssay by National Center for Advancing Translational Sciences (NCATS).
This is a sample that favours compounds with a hit; in the whole collection about 7.4% have one here.
FLuc counter = counter-screen for miR-21 project: firefly luciferase inhibitors or activators | P08659 | purified FLuc, Km substrates, luminescence inhibition | AID 588342 | actives 6.9% (n = 360,000) | Potency, µM (titrated, usually from 57.5 µM), for inactives: top-dose activity change, negative = inhibition, actives largely listed as inhibitors;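 also: plate controls were vehicle for no effect and reference inhibitor for full effect; nearly all actives have a fitted effect of over 55% in size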
Target sequence (P08659 whole entry, looked up): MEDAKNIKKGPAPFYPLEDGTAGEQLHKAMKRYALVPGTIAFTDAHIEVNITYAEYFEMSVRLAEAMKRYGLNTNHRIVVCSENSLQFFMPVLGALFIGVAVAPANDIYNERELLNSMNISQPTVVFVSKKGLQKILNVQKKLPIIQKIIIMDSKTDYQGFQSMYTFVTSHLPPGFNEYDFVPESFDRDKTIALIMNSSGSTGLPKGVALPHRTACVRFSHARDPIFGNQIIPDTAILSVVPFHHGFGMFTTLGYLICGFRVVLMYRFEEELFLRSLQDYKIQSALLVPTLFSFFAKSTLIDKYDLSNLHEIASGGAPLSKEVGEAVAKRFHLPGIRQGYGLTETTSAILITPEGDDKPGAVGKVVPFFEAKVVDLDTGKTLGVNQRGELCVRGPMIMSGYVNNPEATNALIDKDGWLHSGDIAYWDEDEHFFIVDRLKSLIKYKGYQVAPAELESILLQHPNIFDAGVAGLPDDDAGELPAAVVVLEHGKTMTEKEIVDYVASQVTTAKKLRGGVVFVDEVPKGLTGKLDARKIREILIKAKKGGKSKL
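Biochemical qHTS of compounds, final roughly 60 µM downward over six points, against 10 nM purified firefly luciferase using Km concentrations of substrates (10 uM D-luciferin, 10 uM ATP) in Tris acetate pH 7.5 buffer; luminescence output.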
SMN2 splice enh = SMN2 splice variant enhancement; HEK293 SMN2-luciferase splicing reporter, luminescence, 30-36 h; Potency, µM (series often up to 46.1 µM), inactives show top-dose activity change, positive = activation, actives largely listed as activators; actives 2.8% (n = 210,000); AID 1458; also: % of control where 0% means no effect; nearly all actives have a fitted effect of over 55% in size
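qHTS luciferase splicing reporter: luminescence rises when SMN2 exon 7 is included in transfected HEK293 cells. Compound exposure lasted 30-36 h at 37C, with 4.5 mM final sodium butyrate as control, followed by a ONE-Glo read.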
Rab9 promoter act = Rab9 promoter activation; actives 2.8% (n = 320,000); Potency, µM (series often up to 9.22 µM), inactives show at the top dose activation, negative = inhibition, hits mostly activators; Huh7 Rab9 promoter-luciferase reporter, luminescence, 24 h; also: % of control where 0% means no effect; nearly all actives have a fitted effect of over 60% in size
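Rab9 promoter-driven luciferase in stably transfected Huh7 cells; 1500 cells/well rested 2 h, exposed to compound in DMSO for 24 h at 37 °C, 5% CO2. Luminescence read 10 min after adding luciferase reagent at ambient temperature.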
KinaseGlo FLuc = Kinase-Glo luciferase inhibition (counter-screen); Q27757; Kinase-Glo luciferase, ATP luminescence, 8 min; Potency, µM (doses to about 38.3 µM), for the others: at the highest dose activity change, negative = inhibition, most hits filed as inhibitors; actives 0.28% (n = 200,000); AID 1379; also: % is scaled to controls: 0 for no effect and ±100 for the full control effect; nearly all actives have a fitted effect of over 60% in size
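Compounds were added to a substrate mix at pH 7.2 (50 mM imidazole, 10 uM ATP, within the enzyme's linear range), followed by Kinase-Glo detection reagent; luminescence was measured after 8 minutes at ambient temperature.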
NPC1 prom act = NPC1 promoter activation; AID 485313; actives 2.4% (n = 320,000); Huh7 NPC1 promoter luciferase reporter, 24 h; Potency, µM (top dose mostly 9.22 µM), for the others: top-dose activation, most hits filed as activators; also: % of control where 0% means no effect; nearly all actives have a fitted effect of over 60% in size
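Huh7 reporter cells (NPC1 promoter driving luciferase) are dosed with compound for 24 h at 37 °C, 5% CO2; luciferase detection reagent is then added and luminescence measured after 10 min at ambient temperature.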
ELG1 genotoxic = inducers of genotoxicity in HEK293T ELG1-luciferase cells | HEK293T ELG1-luciferase reporter, luminescence, 16 h | AID 504466 | actives 1.3% (n = 330,000) | Potency, µM (series often up to 46 µM), for the others: at the highest dose activity change, positive = activation, actives largely listed as activators; also: % of control where 0% means no effect; nearly all actives have a fitted effect of over 60% in size
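Luminescence read-out: rising ELG1-luciferase signal, reflecting elevated ELG1 protein under genetic stress, flags genotoxic compounds. Cells were treated for 16 hr at 37 °C before ONE-Glo detection.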
Starred values were filed as active, the others as inactive; u = inconclusive; x = not tested or not shown; [ ] = dose if it differs, or a comment. Calls follow the shape of the dose curve; as a rule, active = well fitted curve in the direction sought with a large enough effect; inconclusive = small, poorly fitted or top-dose-only effect, or another doubt; inactive = no such curve, though single readings can be large; an effect the other way counts as inactive or inconclusive. Potency is read from the fitted curve at half-maximal effect.

SMILES	FLuc counter	SMN2 splice enh	Rab9 promoter act	KinaseGlo FLuc	NPC1 prom act	ELG1 genotoxic
O=C(Nc1ccc2oc(-c3cccnc3)nc2c1)c1cccc(Br)c1	2%	-9%	x	x	x	x
CN(C)/C=C/C(=O)c1ccc2noc(-c3ccc(F)cc3)c2c1	u	x	-5%	x	-3%	-9%
Cc1ccc(-n2[nH]c3c4c(ccc3c2=O)C(=O)c2ccccc2C4=O)cc1	1%	-1%	-8%	-1%	-1%	4%
Cc1ccc(SCC(=O)Nc2ccc(N3CCN(C)CC3)c(F)c2)cc1	15µM*	10%	u	-3%	u	u
COc1ccc(/C=C2/N=C3CCCCCN3C2=O)cc1OC	u	23%	1%	-3%	-5%	u
CCOc1ccc(NC(=O)c2ccccc2OCC(=O)c2ccc(C)cc2)cc1	5.4µM*	14%	5%	-3%	2%	18%
O=C(O)c1ccccc1OCc1ccccc1Br	-14%	10%	-1%	2%	-1%	-4%
O=C(Nc1nccs1)c1ccc(Br)o1	u	11µM*	u	-14%	25%	13%
COc1ccc(-n2cc3ccc([N+](=O)[O-])cc3n2)cc1	0.95µM*	x	0.45µM*	x	0.71µM*	u
Cc1ccc(S(=O)(=O)N2CCOCC2)cc1C(=O)OCC(=O)c1ccc(Br)cc1	3.8µM*	x	-4%	x	0%	-3%
O=C(N/N=C/c1ccc(OC(F)F)cc1)c1ccc(CSc2nc3ccccc3[nH]2)cc1	17µM*	-6%[1.84 µM]	4%	-3%	-6%	0%
COc1ccc(NC(=O)c2ccc3nc(C)sc3c2)cc1	u	x	1µM*	x	1µM*	u
COC(=O)C1=C(CSc2nnnn2C)NC(=O)NC1c1cc(C)ccc1C (stereo unspecified)	3%	25µM*	0%	3%	-4%	-1%
O=C(Nc1ccc(Cl)cc1)c1ccc2c(c1)OCO2	1.3µM*	4.5µM*	u	-9%	0.4µM*	u
CC(C)C(=O)N1CCc2cc(-c3csc(N)n3)ccc21	13µM*	13µM*	3.5µM*	0%	u	22%
CC1SCC(NC(=O)c2ccccc2Cl)CS1 (stereo unspecified)	17µM*	x	4.5µM*	x	u	u
COC(=O)C/C=C/[C@@H](C)[C@H](NC(=O)OCC(Cl)(Cl)Cl)c1ccc2ccccc2c1	x	-4%	x	0%	x	x
COc1ccc(Cl)cc1N=Nc1ncc[nH]1	x	-1%	x	1%	x	x
CN(Cc1ccccc1)Cc1c(O)ccc2ccccc12	27µM*	x	0%	x	-1%	-3%
COc1cccc(/C=N/NC(=O)C(C)n2nc(C)c([N+](=O)[O-])c2C)c1O (stereo unspecified)	7.6µM*	u	-30%	-2%	-13%	u
Cc1ccc(/C=N/NC(=O)c2csc3c2CCCC3)cc1	11µM*	24%	24%	-1%	0%	u
O=C(Nc1ccc(Br)cc1)c1cnccn1	u	22%	3.5µM*	-9%	u	u
COc1ccc(C)cc1-n1nnnc1SCC(=O)c1ccc2c(c1)OCCO2	17µM*	-1%	5%	-3%	4%	-4%
Cc1cccc(NC(=O)c2oc3ccccc3c2NC(=O)Cc2coc3cc(C)cc(C)c23)c1	1%	9%	x	x	x	x
CCCCN(Cc1cc2cc(C)ccc2[nH]c1=O)C(=O)c1cccc(Cl)c1	0%	1%	x	x	x	x
SMILES	FLuc counter	SMN2 splice enh	Rab9 promoter act	KinaseGlo FLuc	NPC1 prom act	ELG1 genotoxic
c1cncc(-c2noc(-c3ccco3)n2)c1	u	-1%	4µM*	-25%	3.2µM*	u
O=C(c1cccs1)c1no[n+]([O-])c1C(=O)c1cccs1	-22%	x	-40%	-3%	-42%	u
Cc1cc(C(=O)CN2C(=O)C(=O)N(CC(C)C)C2=O)c(C)n1-c1ccccc1F	17µM*	16%	23%	-2%	2%	5%
O=C(Nc1ccc(F)cc1)c1csc(Cc2ccccc2)n1	5.4µM*	1%	u	-2%	u	6%
Cc1cccc(CNC(=O)CN2C(=O)CCn3nc(-c4cn(C)c5ccccc45)cc32)c1	-14%	x	x	x	x	x
CCOC(=O)c1ccc2ncc(-c3ccccc3)nc2c1	5.4µM*	179%	3.5µM*	-2%	3.2µM*	10µM*
O=C(CCN1C(=O)/C(=C/c2cccs2)SC1=S)N1CCCCC1	15µM*	x	-21%	x	-20%	7%
Clc1ccc(-c2cnc3ccccc3n2)cc1	4.8µM*	13µM*	4µM*	-7%	3.2µM*	u
O=C(Nc1ccc(F)cc1)Nc1ccc2c(c1)OCO2	3%	x	-5%	x	8%	1%
COc1ccc(-c2cc3cc4c(cc3cn2)OCO4)cc1	x	x	x	x	x	0.73µM*
c1ccc(SCc2nc(-c3cccnc3)no2)cc1	11µM*	11µM*	1.4µM*	-5%	2µM*	3.7µM*
c1ccc(CN2CCN(C3=Nc4cccc5cccc3c45)CC2)cc1	11µM*	9%	14%	14%	13%	12%
CCOc1ccc(NC(=O)c2sc3nc4c(cc3c2N)CN(Cc2ccccc2)CC4)cc1	-3%	-13%	x	x	x	x
COc1ccc(Cn2c(NCC(C)C)nc3c2c(=O)n(C)c(=O)n3C)cc1	-9%	8%	x	x	x	x
